Assay results published in PubChem BioAssay (NCI).
This is part of a sample that, as a whole, favours compounds with a hit. Of some 79,000 tested, about 15% had one in any assay. The source made the active and inactive calls. No stated cut-off is given here; in the data, active means growth inhibition above about 70%; inactive means the rest.

Legend:
[1] = NCI Yeast Anticancer Drug Screen. Data for the rad52 strain (AID 147);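 further: 0% = growth of vehicle-treated control cultures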; settings: S. cerevisiae rad52 mutant growth inhibition, stronger effect = higher value
Summary of the method: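 DNA repair-defective yeast; compound exposure; growth scored against vehicle controls.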

[2] = NCI Yeast Anticancer Drug Screen. Data for the wt1 strain (AID 149);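 further: 0% = growth of vehicle-treated wt1 cultures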; settings: S. cerevisiae wt1 strain (SPY 50644) growth inhibition, stronger effect = higher value
Summary of the method: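 The wt1 strain was treated with compounds, and growth was compared with vehicle-treated cultures to give inhibition.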

[3] = NCI Yeast Anticancer Drug Screen. Data for the rad50EPP+ strain (AID 151);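 further: 0% = growth of vehicle-treated control cultures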; settings: S. cerevisiae rad50 mutant strain, stronger effect = higher value
Summary of the method: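 rad50EPP+ yeast treated with test compounds. Readout: growth vs vehicle control.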

[4] = NCI Yeast Anticancer Drug Screen. Data for the rad50 strain (AID 155);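 further: 0% = growth of vehicle-only cultures of the same strain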; settings: S. cerevisiae rad50 strain growth inhibition, stronger effect = higher value
Summary of the method: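 Cells are treated with compound, grown, and their growth is then scored against vehicle-only cultures of the same repair-deficient yeast strain.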

[5] = NCI Yeast Anticancer Drug Screen. Data for the mec2-1 strain (AID 157); settings: S. cerevisiae mec2-1 strain, stronger effect = higher value
Summary of the method: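 Growth inhibition is read against vehicle-treated controls after compound exposure of the mec2-1 yeast strain, which is defective in DNA damage repair or cell cycle control.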

[6] = NCI Yeast Anticancer Drug Screen. Data for the rad14 strain (AID 159);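 further: 0% = growth of vehicle-treated control cultures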; settings: S. cerevisiae rad14 strain growth inhibition, stronger effect = higher value
Summary of the method: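 Readout: yeast growth inhibition, referenced to vehicle-only cultures. Strain bears a defined alteration in DNA damage repair.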

[7] = NCI Yeast Anticancer Drug Screen. Data for the sgs1 mgt1 strain (AID 161);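 further: 0% = growth of cultures given vehicle only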; settings: S. cerevisiae sgs1 mgt1 strain, stronger effect = higher value
Summary of the method: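 Percent growth inhibition was derived by comparing compound-exposed mutant yeast with vehicle-exposed cultures. The strain carries alterations in DNA damage repair.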

[8] = NCI Yeast Anticancer Drug Screen. Data for the cln2 rad14 strain (AID 165);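 further: 0% = growth equal to vehicle treated cultures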; settings: S. cerevisiae cln2 rad14 strain, stronger effect = higher value
Summary of the method: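 Growth inhibition, relative to vehicle-treated controls, is the read-out. The test organism is a yeast strain with defined genetic alterations, cln2 rad14.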

[9] = NCI Yeast Anticancer Drug Screen. Data for the bub3 strain (AID 167); settings: S. cerevisiae bub3 mutant strain, stronger effect = higher value
Summary of the method: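 Part of a panel of yeast mutants defective in DNA damage repair or cell cycle regulation. Each strain is grown with compound, and inhibition is calculated relative to solvent-treated cultures.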

[10] = NCI Yeast Anticancer Drug Screen. Data for the wt2 strain (AID 169);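 further: 0% = growth of vehicle-treated yeast cultures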; settings: S. cerevisiae wt2 strain growth inhibition, stronger effect = higher value
Summary of the method: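 Compound exposure of yeast; growth compared with vehicle controls; inhibition reported.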

[11] = NCI Yeast Anticancer Drug Screen. Data for the mlh1 strain (AID 171);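 further: 0% = growth of vehicle-treated control cultures of the same strain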; settings: S. cerevisiae mlh1 strain growth inhibition, stronger effect = higher value
Summary of the method: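 Compounds are applied to a genetically altered yeast strain, and its growth is compared with that of vehicle-treated cultures to give percent inhibition.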

[12] = NCI Yeast Anticancer Drug Screen. Data for the sgs1 strain (AID 173);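 further: 0% = growth of vehicle-only control cultures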; settings: S. cerevisiae sgs1 mutant, stronger effect = higher value
Summary of the method: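 Compounds applied to genetically altered yeast; growth compared with vehicle-treated cultures to give % inhibition.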

[13] = NCI Yeast Anticancer Drug Screen. Data for the mlh1 rad18 strain (AID 175); settings: S. cerevisiae mlh1 rad18 strain growth inhibition, stronger effect = higher value
Summary of the method: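 Cells of a genetically altered yeast strain, deficient in DNA damage repair, were treated with compound. Their growth was then compared with that of vehicle-treated cultures to give inhibition.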

[14] = NCI Yeast Anticancer Drug Screen. Data for the rad18 strain (AID 177); settings: S. cerevisiae rad18 mutant growth inhibition, stronger effect = higher value
Summary of the method: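 Compounds are applied to a repair-deficient yeast strain, and growth is compared with that of vehicle-treated cultures to give percent inhibition.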

[15] = at 5.0 µM (retest, dose inferred, filed as 0.5)
[16] = at 50.0 µM (retest, dose inferred, filed as 5.0)

Measured: growth inhibition

CN(C)CCNC(=O)c1cccc2cc([N+](=O)[O-])ccc12
active: [1]; at 33.0 µM 92% | [1]; at 100.0 µM 96% | [2]; at 33.0 µM 80% | [2]; at 100.0 µM 93% | [3]; at 33.0 µM 91% | [3]; at 100.0 µM 95% | [4]; at 11.0 µM 77% | [4]; at 33.0 µM 93% | [4]; [16] 92% | [4]; at 50.0 µM 86.5% | [4]; at 100.0 µM 97% | [5]; at 33.0 µM 70% | [5]; [16] 72% | [5]; at 50.0 µM 82.7% | [5]; at 100.0 µM 93% | [6]; at 33.0 µM 80% | [6]; at 100.0 µM 93% | [7]; at 50.0 µM 84.3% | [8]; at 50.0 µM 71% | [9]; at 50.0 µM 82.8% | [9]; at 100.0 µM 85% | [10]; at 100.0 µM 87% | [11]; at 100.0 µM 92% | [12]; at 33.0 µM 79% | [12]; at 100.0 µM 93% | [13]; [16] 86% | [14]; at 33.0 µM 70% | [14]; at 100.0 µM 90%
inactive: [1]; at 1.2 µM 14% | [1]; at 3.7 µM 20% | [1]; at 11.0 µM 61% | [2]; at 1.2 µM 13% | [2]; at 3.7 µM 8% | [2]; at 11.0 µM 41% | [3]; at 1.2 µM 5% | [3]; at 3.7 µM 21% | [3]; at 11.0 µM 64% | [4]; at 1.2 µM 35% | [4]; at 3.7 µM 42% | [4]; [15] 38% | [5]; at 1.2 µM -6% | [5]; at 3.7 µM 8% | [5]; [15] 11% | [5]; at 11.0 µM 20% | [6]; at 1.2 µM -1% | [6]; at 3.7 µM 10% | [6]; at 11.0 µM 47% | [7]; [15] -2% | [7]; [16] 68% | [8]; [15] 23% | [8]; [16] 55% | [9]; at 1.2 µM -12% | [9]; at 3.7 µM -27% | [9]; [15] 8% | [9]; at 11.0 µM -18% | [9]; at 33.0 µM 51% | [9]; [16] 67% | [10]; at 1.2 µM -13% | [10]; at 3.7 µM -10% | [10]; at 11.0 µM 5% | [10]; at 33.0 µM 60% | [11]; at 1.2 µM -7% | [11]; at 3.7 µM 6% | [11]; at 11.0 µM 33% | [11]; at 33.0 µM 69% | [12]; at 1.2 µM 16% | [12]; at 3.7 µM 22% | [12]; at 11.0 µM 49% | [13]; [15] 18% | [13]; at 50.0 µM 45.6% | [14]; at 1.2 µM 7% | [14]; at 3.7 µM 5% | [14]; at 11.0 µM 23%
